TDP1 cell CPT = qHTS for Inhibitors of human tyrosyl-DNA phosphodiesterase 1 (TDP1): qHTS in cells in presence of CPT | Potency, µM (doses to about 46.2 µM), hits mostly inhibitors | chicken DT40 Tdp1-/-;hTDP1 cells + 20 nM CPT, ATP luminescence, 48 h | 12% of 420,000 active; also: nearly all actives have a fitted effect of over 55% in size
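Cell growth measured by CellTiter-Glo luminescence after a minimum 48 h, 37 C compound exposure with 20 nM CPT in Tdp1-knockout DT40 cells stably expressing hTDP1, seeded 400/well; qHTS titration format.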
KB-V1 cytotox = qHTS assay for MDR1-selective chemotherapeutics: Primary screen using the drug-selected MDR subline cells KB-V1. 3.4% of 400,000 active. AID 1347076, 2019. KB-V1 MDR cells viability, CellTiter-Glo, 72 h. Potency, µM (highest dose often 46.1 µM), actives largely listed as cytotoxic; also: nearly all actives have a fitted effect of over 60% in size
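KB-V1 cells (P-gp-expressing MDR subline of KB-3-1) in phenol-red-free DMEM with 10% FBS were exposed to library compounds over a concentration series for 72 h at 37 degrees C. Viability read by CellTiter-Glo luminescence; concentration-effect curves fitted after normalization.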
HT1080NT lethal = qHTS for induction of synthetic lethality in tumor cells producing 2HG: qHTS for the HT-1080-NT fibrosarcoma cell line; HT-1080-NT fibrosarcoma viability, CellTiter-Glo ATP luminescence, 48 h; AID 686970, 2013; Potency, µM (titrated, usually from 46.1 µM), usual class: cytotoxic; 1.6% of 360,000 active;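 also: NT is the 2HG producing partner of a matched IDH1 knockdown line; nearly all actives have a fitted effect of over 55% in size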
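Luminescent CellTiter-Glo readout after 48 hours of compound exposure at 37 degrees C defined viability of HT-1080-NT cells. Activity was normalized to DMSO wells and cell-free media wells; concentration-response curves were fitted and assigned curve classes.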
DT40 TDP1 no CPT = qHTS for Inhibitors of human tyrosyl-DNA phosphodiesterase 1 (TDP1): qHTS in cells in absence of CPT; 15% of 420,000 active; DT40 Tdp1-/- hTDP1 cells, no CPT, ATP luminescence, 48 h; Potency, µM (top dose mostly 46.2 µM), most hits filed as inhibitors; AID 686978, 2013; also: nearly all actives have a fitted effect of over 55% in size
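Compound effects on proliferation are scored in DT40 Tdp1-/-;hTDP1 cells in the absence of CPT. ATP levels (CellTiter-Glo luminescence) are recorded after a ≥48 hr, 37 °C incubation.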
HT1080 IDH1KD tx = qHTS for induction of synthetic lethality in tumor cells producing 2HG: qHTS for the HT-1080-IDH1KD cell line; HT-1080 IDH1 knockdown viability, ATP luminescence, 48 h; Potency, µM (doses to about 46.1 µM), most hits filed as cytotoxic; 2% of 360,000 active; AID 686971, 2013
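Using the IDH1-knockdown HT-1080 line run in the same batch and compound series as the NT line, viability after 48 h at 37 °C was determined by CellTiter-Glo luminescence and expressed as % activity.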
KB-3-1 cytotox = qHTS assay for MDR1-selective chemotherapeutics: Primary screen using the parental adenocarcinoma cell KB-3-1; KB-3-1 viability, CellTiter-Glo ATP luminescence, 72 h; Potency, µM (top dose mostly 46.1 µM), hits mostly cytotoxic; 1.4% of 400,000 active; AID 1347075, 2019; also: nearly all actives have a fitted effect of over 60% in size
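72 h, 37 °C compound treatment of KB-3-1 parental cells; CellTiter-Glo added, 10 min, luminescence read. Data corrected against DMSO-only plates and normalized before curve fitting.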
Of the large screens only hits and unclear results are named; the others gave an inactive call. Sampled rows, rich in hits. Any-hit rate of the full collection: about 19%. Calls follow the shape of the dose curve; as a rule, active = well fitted curve in the direction sought with a large enough effect; inconclusive = small, poorly fitted or top-dose-only effect, or another doubt; inactive = no such curve, though single readings can be large; an effect the other way counts as inactive or inconclusive.

CN1C(=O)C(=Cc2ccccc2OCCOc2ccc([N+](=O)[O-])cc2)C(=O)N(C)C1=O	TDP1 cell CPT inconclusive, HT1080NT lethal inconclusive, DT40 TDP1 no CPT 23µM, HT1080 IDH1KD tx inconclusive
COC(=O)C1=C(c2cc3ccccc3s2)C[C@@H]2CC[C@H]1N2C(=O)NCCNC(C)=O	none
COc1ccc(-n2nnnc2C(c2ccccc2OC(F)(F)F)N2CCC3(CC2)C(=O)NCN3c2ccccc2)cc1 (stereo unspecified)	TDP1 cell CPT 18µM, KB-V1 cytotox inconclusive, HT1080NT lethal inconclusive, DT40 TDP1 no CPT 23µM, HT1080 IDH1KD tx 16µM, KB-3-1 cytotox inconclusive
CN1C(=O)C(=Cc2ccccc2OCc2ccc(C(=O)O)cc2)C(=O)N(C)C1=O	none
COc1ccc(-n2nnnc2C(c2ccccc2)N2CCC3(CC2)C(=O)NCN3c2ccccc2)cc1 (stereo unspecified)	TDP1 cell CPT inconclusive, HT1080NT lethal inconclusive, DT40 TDP1 no CPT inconclusive, HT1080 IDH1KD tx inconclusive, KB-3-1 cytotox inconclusive
COc1ccc(C(c2nnnn2-c2ccc(OC)cc2)N2CCC3(CC2)C(=O)NCN3c2ccccc2)cc1 (stereo unspecified)	TDP1 cell CPT inconclusive, KB-V1 cytotox inconclusive, HT1080NT lethal inconclusive, DT40 TDP1 no CPT inconclusive, HT1080 IDH1KD tx inconclusive
C[C@H](NC(=O)[C@@H](N)Cc1ccc(O)cc1)C(=O)N[C@@H](Cc1ccccc1)C(=O)NCC(=O)N[C@@H](Cc1ccc(O)cc1)C(=O)N1CCC[C@H]1C(=O)N[C@@H](CO)C(N)=O	none (no result: KB-V1 cytotox, HT1080NT lethal, HT1080 IDH1KD tx, KB-3-1 cytotox)
COc1ccc(OC(=O)N(C)C[C@H]2OCc3cnnn3CCCC(=O)N([C@@H](C)CO)C[C@H]2C)cc1	none
CC(C)(C)n1nnnc1C(c1cccs1)N1CCC2(CC1)C(=O)NCN2c1ccccc1 (stereo unspecified)	DT40 TDP1 no CPT inconclusive
O=C1NCCOC(=O)[C@H](Cc2ccc(F)cc2)CC/C=C/C[C@@H]1CC(=O)N(CCO)Cc1ccccc1	TDP1 cell CPT 16µM, DT40 TDP1 no CPT inconclusive
O=C1NC(=O)C(=Cc2ccccc2OCCOc2ccc([N+](=O)[O-])cc2)C(=O)N1	TDP1 cell CPT inconclusive, HT1080NT lethal inconclusive, DT40 TDP1 no CPT inconclusive, HT1080 IDH1KD tx 18µM
COc1cccc(N2C(=O)NC(=O)C3(Cc4cc(C)ccc4N(C)C3)C2=O)c1 (stereo unspecified)	TDP1 cell CPT inconclusive, DT40 TDP1 no CPT inconclusive
CCN(CC)CCSc1nc2ccccc2c(=O)n1-c1ccc(Cl)cc1	TDP1 cell CPT 7.3µM, DT40 TDP1 no CPT 21µM (no result: KB-V1 cytotox, HT1080NT lethal, HT1080 IDH1KD tx, KB-3-1 cytotox)
COc1ccc(OC)c(N2C(=O)NC(=O)C3(Cc4cc(C)ccc4N(C)C3)C2=O)c1 (stereo unspecified)	TDP1 cell CPT inconclusive, DT40 TDP1 no CPT inconclusive
COc1cc(=O)n2c(c1C(=O)N(C)Cc1nonc1C)CCN(C(=O)C1C(C)(C)C1(C)C)CC2	none (no result: KB-V1 cytotox, HT1080NT lethal, HT1080 IDH1KD tx, KB-3-1 cytotox)
CN1C(=O)C(=Cc2ccccc2OCc2ccccc2Cl)C(=O)N(C)C1=O	TDP1 cell CPT inconclusive, HT1080NT lethal 16µM, DT40 TDP1 no CPT inconclusive, HT1080 IDH1KD tx 16µM, KB-3-1 cytotox inconclusive
CCn1cc(CN2CCCC(C(=O)c3cccc(OC)c3)C2)c(C)n1 (stereo unspecified)	none
O=c1c2ccccc2nc(N2CCCC2)n1-c1ccc(Cl)cc1	TDP1 cell CPT 21µM, KB-V1 cytotox 23µM, DT40 TDP1 no CPT 16µM, KB-3-1 cytotox inconclusive

From PubChem BioAssay
